Hits are enriched below; roughly 18% of the tested compounds scored in any of these assays.
TDP1 cell noCPT: qHTS for Inhibitors of human tyrosyl-DNA phosphodiesterase 1 (TDP1): qHTS in cells in absence of CPT; DT40 Tdp1-/- hTDP1 cells, no CPT, ATP luminescence, 48 h; Potency, µM (top dose mostly 46.2 µM), inactives show at the highest dose activity change, negative = growth inhibition, most hits filed as inhibitors; 15% of 420,000 active; also: potency is read from the fitted curve at half-maximal effect; % is scaled to controls: 0 for no effect and ±100 for the full control effect; nearly all actives have a fitted effect of over 55% in size
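Compound effects on proliferation are scored in DT40 Tdp1-/-;hTDP1 cells in the absence of CPT. ATP levels (CellTiter-Glo luminescence) are recorded after a ≥48 hr, 37 °C incubation.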
TGFb inhibitor: inhibitors of TGF-b signaling | 1.2% of 410,000 active | AID 588855 | HepG2 CAGA-GFP TGF-b/SMAD3 reporter, GFP fluorescence, 18 h; TGF-beta stimulated, 500 pg/mL final | Potency, µM (doses to about 46.1 µM), inactives show at the highest dose activity, negative = inhibition, hits mostly inhibitors; also: potency is read from the fitted curve at half-maximal effect; % is scaled to controls: 0 for no effect and ±100 for the full control effect; nearly all actives have a fitted effect of over 65% in size
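Inhibition was scored as loss of TGF-beta-induced (500 pg/mL final, 18 hours, 37 degrees C) GFP in HEPG2 cells carrying a CAGA-GFP reporter, in DMEM with 1% FBS. Well GFP was summed per cell; Activity was normalised to unstimulated and stimulated DMSO wells, then concentration-response fitting.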
IL1B secr inh: blocks inflammasome-driven IL-1 beta release. THP-1 LPS/ATP IL-1B secretion, AlphaLISA, 16 h; hits give low values. 4.7% of 360,000 active. AID 743279. activity change, % at 57.5 µM; in the data active = activity change below about -50%; inconclusive = mostly about -30% to -49%; also: % is scaled to controls: 0 for no effect and ±100 for the full control effect
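Secreted IL-1B measured by AlphaLISA bead assay after 16 h compound exposure of THP-1 cells; compounds (final up to 57.5 uM) added 1 h before LPS (250 ng/mL) and ATP (1.25 mM) stimulation; lower signal means less secretion.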
DT40 TDP1 CPT: growth inhibition of DT40 Tdp1-/-;hTDP1 cells with camptothecin (screen for TDP1 inhibitors) | 12% of 420,000 active | chicken DT40 Tdp1-/-;hTDP1 cells + 20 nM CPT, ATP luminescence, 48 h | Potency, µM (top dose mostly 46.2 µM), without a hit: at the top dose activity change, negative = growth inhibition, hits mostly inhibitors | AID 686979; also: potency is read from the fitted curve at half-maximal effect; % is scaled to controls: 0 for no effect and ±100 for the full control effect; nearly all actives have a fitted effect of over 55% in size
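Chicken DT40 Tdp1-/- cells complemented with human TDP1, 400 cells/well, exposed to compounds plus 20 nM camptothecin for at least 48 h at 37 C; viability read as ATP content by CellTiter-Glo luminescence.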
TDP1 block: TDP1 (human) enzyme inhibition | Q9NUW8 | recombinant TDP1, AlphaScreen DNA substrate cleavage | 0.28% of 350,000 active | AID 485290 | Potency, µM (highest dose often 130 µM), for inactives: at the highest dose activity change, negative = inhibition, most hits filed as inhibitors; also: potency is read from the fitted curve at half-maximal effect; % is scaled to controls: 0 for no effect and ±100 for the full control effect; nearly all actives have a fitted effect of over 40% in size
Target sequence (Q9NUW8 whole entry, looked up): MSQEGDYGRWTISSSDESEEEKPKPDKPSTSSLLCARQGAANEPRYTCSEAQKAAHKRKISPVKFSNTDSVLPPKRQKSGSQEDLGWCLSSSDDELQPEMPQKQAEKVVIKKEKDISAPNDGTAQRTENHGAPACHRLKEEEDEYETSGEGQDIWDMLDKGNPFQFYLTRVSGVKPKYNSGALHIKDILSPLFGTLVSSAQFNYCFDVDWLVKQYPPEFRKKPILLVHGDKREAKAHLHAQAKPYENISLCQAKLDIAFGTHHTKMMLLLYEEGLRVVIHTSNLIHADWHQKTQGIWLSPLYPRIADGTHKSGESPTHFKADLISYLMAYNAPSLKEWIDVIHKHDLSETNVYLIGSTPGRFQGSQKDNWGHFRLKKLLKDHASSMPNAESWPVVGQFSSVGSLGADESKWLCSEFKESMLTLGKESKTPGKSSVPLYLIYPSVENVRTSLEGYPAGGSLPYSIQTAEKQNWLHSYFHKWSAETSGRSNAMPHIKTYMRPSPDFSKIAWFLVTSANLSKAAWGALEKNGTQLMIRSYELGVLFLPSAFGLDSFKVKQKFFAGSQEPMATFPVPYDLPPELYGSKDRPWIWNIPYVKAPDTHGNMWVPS
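Steps: enzyme plus compound, 15 min RT; add biotin/phosphotyrosine-FITC oligonucleotide (15 nM final), react 5 min; add donor/acceptor beads (10 ug/ml final), 10 min; read AlphaScreen. Tdp1 at 1 nM final.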
HepG2 tox: counter-screen for TGF-b inhibitors: cytotoxicity in HepG2 cells | HepG2 CAGA-GFP viability, ATP luminescence, 18 h | Potency, µM (doses to about 46.1 µM), for the others: at the top dose activity change, negative = cytotoxicity, most hits filed as cytotoxic | 0.76% of 410,000 active | AID 588856; also: potency is read from the fitted curve at half-maximal effect
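HepG2 CAGA-GFP cells (1000/well, DMEM with 1% FBS) received compound, then TGF-beta at 500 pg/mL final, and were incubated 18 hours at 37 degrees C. Viability was read by CellTiter-Glo luminescence. Media-only wells were set as complete cell-killing and DMSO as no toxicity.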
Starred values were filed as active, the others as inactive; u = inconclusive; x = no result shown; [ ] = remark or other dose. Unless noted, calls follow the shape of the dose curve; as a rule, active = well fitted curve in the direction sought with a large enough effect; inconclusive = small, poorly fitted or top-dose-only effect, or another doubt; inactive = no such curve, though single readings can be large; an effect the other way counts as inactive or inconclusive.

SMILES | TDP1 cell noCPT | TGFb inhibitor | IL1B secr inh | DT40 TDP1 CPT | TDP1 block | HepG2 tox
COc1ccc(NC(=O)CSc2nc(C3CC3)nc3ccccc23)cc1 | u | -2% | u | u | x | -11%
CCCNC(=O)c1cc(C2CCCCN2C(=O)c2cccs2)on1 (configuration not stated) | 3% | 28% | 14 | u | x | -23%
CCCCNCCCOc1ccc(C)cc1Br | 16µM* | -15% | x | 18µM* | -9% | -52%
CCN(CC)S(=O)(=O)c1ccc(NN)nc1 | u | 2% | 86 | 21µM* | 8% | -4%
COc1ccccc1NS(=O)(=O)c1ccc(C(=O)N2CCN(c3ccccc3)CC2)cc1 | u | -11% | -7 | u | 2% | -20%
O=C(Nc1cccc(S(=O)(=O)N2CCCCC2)c1)c1ccc(S(=O)(=O)C(F)F)cc1 | u | -27% | -82* | u | 7% | 15%
COc1ccc(/C=C2\SC(=O)N(CCNC(=O)C3CCN(S(=O)(=O)c4cccs4)CC3)C2=O)cc1 | -27% | -29% | 23 | u | 4% | 7%
CC1(C)OC(C)(C)/C(=C/Nc2ccccc2)C1=O | -10% | 13% | -1 | 3% | 3% | 19%
C=CCC[C@@H](Cc1ccc(F)cc1)C(=O)OC[C@@H](Cc1c[nH]c2ccccc12)NC(=O)[C@@H](CC=C)CC(=O)N[C@H](CO)Cc1ccccc1 | u | u | -7 | u | 1% | -18%
CCC(C)[C@H](NC(=O)Nc1ccc(C)cc1C)C(=O)O (some centres not stated) | -61% | 1% | 10 | 12µM* | x | -5%
COC(=O)C1=C(C)N(Cc2ccccc2)C(=NCCc2cccnc2)N[C@H]1c1ccccc1 | 21µM* | -2% | -58* | 12µM* | x | -20%
NNc1nc2cccnc2n(CCNc2ncc(C(F)(F)F)cc2Cl)c1=O | u | -1% | 0 | 16µM* | 4% | 2%
O=C1CC(N2CCN(Cc3ccc(Cl)cc3)CC2)C(=O)N1CCc1ccccc1 (configuration not stated) | 18µM* | u | 20 | 15µM* | x | -23%
COc1ccc(COC(=O)c2cc([N+](=O)[O-])ccc2N2CCOCC2)cc1F | 0.012µM* | u | 1 | 0.023µM* | 13% | -6%
CCOCCCNC(=S)N1CCCN(c2nc3cc(C)ccc3cc2C#N)CC1 | 3% | -3% | 12 | -9% | -3% | 4%
CC1(C(=O)NS(=O)(=O)Cc2ccccc2C(F)(F)F)CCN1C(=O)C/C=C/c1ccccc1 (configuration not stated) | 23µM* | u | 27 | u | x | 8%
COc1cc2nc(Cl)nc(NC(C)C)c2cc1OC | 16µM* | x | x | 14µM* | x | x
CCCC1=[N+](CC(=O)c2ccc(C)cc2)CCn2cccc21 | 18µM* | 0% | -2 | u | 3% | -2%
Cc1ccnc2ncccc12 | -12% | -4% | x | -25% | x | 8%
COc1ccc(-c2nc3cnc(Nc4cccc(OC)c4)nc3n(C[C@H]3CCCO3)c2=O)cc1 | -9% | x | x | u | x | x
CCn1c(=O)c(C(=O)CN2CCc3ccccc32)c(N)n(Cc2ccccc2)c1=O | u | u | 0 | u | 3% | 8%
COc1ccc(-n2nc([N+](=O)[O-])c(=NCc3cccnc3)n2O)cc1 | u | 9% | 23 | 16µM* | 1% | -4%
Oc1ccc(Nc2ncnc3scc(-c4ccccc4)c23)cc1 | 8.2µM* | 17% | -10 | u | 0% | -2%
CC[C@]1(O)C[C@@H]2CN(CCc3c([nH]c4ccccc34)[C@](C(=O)OC)(c3cc4c(cc3OC)N(C)[C@H]3[C@](O)(C(=O)OC)[C@@H](C(=O)OC)[C@@]5(CC)C=CCN6CC[C@@]43[C@@H]65)C2)C1 | 0.11µM* | x | x | 0.084µM* | -2%[56.1 µM] | x
COc1cc(C)ccc1S(=O)(=O)NC(=O)C1(C)CCN1C(=O)COc1ccc(Cl)cc1 (configuration not stated) | -4% | -3% | 40 | 2% | x | 0%
SMILES | TDP1 cell noCPT | TGFb inhibitor | IL1B secr inh | DT40 TDP1 CPT | TDP1 block | HepG2 tox
Cn1c(/C(C#N)=C/c2cccc(O)c2)nc2ccccc21 | u | 27% | -62* | 21µM* | -8% | 0%
Cc1cc(C)cc(NC(=O)COc2ccc3c(C)c(Cc4ccccc4)c(=O)oc3c2)c1 | x | x | x | x | 0% | x
Cc1ccc(NC(=O)CN2C(=O)COc3ccc(S(=O)(=O)NC4CCCC4)cc32)cc1Cl | -72% | u | x | u | 9% | -28%
C=C(C)C1CC=C(C)/C(=N/NC(=O)COc2cccc3ccccc23)C1 (configuration not stated) | -24% | 5% | -13 | -10% | 5% | -9%
CCOC(=O)C1(CCOc2ccccc2)CCN(CC2CC2)CC1 | -10% | -21% | -5 | 8% | x | -3%
Cc1ccc(-c2nc(=Nc3ccccc3)sn2-c2ccccc2)cc1 | 3.2µM* | 3.5µM* | x | 3.5µM* | 2% | 4.5µM*
COc1ccccc1OCC(O)CN1CCN(C(=O)c2ccccc2)CC1 (configuration not stated) | -8% | 11% | 10 | 16% | 5% | 7%
Cc1ccccc1S(=O)(=O)Cc1ccc(C(=O)N2CCN(c3ccc(F)cc3)CC2)o1 | u | u | 1 | 16µM* | 4% | -28%
S=C(NCc1ccco1)N1CCN(c2nc(-c3ccccc3)cs2)CC1 | u | -31% | -73* | u | 1% | -16%
CCCN(CCC)c1cc(C)nc2nc(-c3ccc(C(C)(C)C)cc3)nn12 | -18% | 16% | x | -19% | -5% | -4%
CC(C)C[C@H]1CNC(=O)C(=O)N1C[C@@H]1CCCN1C[C@H](CC(C)C)N1C[C@H](Cc2ccccc2)N(CCc2ccccc2)C(=O)C1=O | u | x | -6 | u | x | x
Cc1ccccc1OCCC(=O)N1CCN(S(=O)(=O)c2ccc(F)cc2)CC1 | u | 2% | 12 | -28% | 4% | 30%
CCc1nc(N)nc(N)c1-c1ccc(Cl)c(N=[N+]=[N-])c1 | 1.8µM* | 0% | -3 | 5.2µM* | x | -50%

Assay outcomes from PubChem BioAssay.
